Assay outcomes (PubChem BioAssay)
A selection: hits, their analogues and other compounds. The true share with any hit is near 4.1%.
HIV Env fusion – inhibitors of HIV Env-mediated cell fusion; HeLa-JRFL Env/CEM21 cell fusion, luciferase; inhibition, % at 12.3 µM; 360,000 compounds, 1.1% hits; AID 651610;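 active = mean replicate inhibition score of at least 50 and every replicate individually at or above 50; inconclusive = only one of the two criteria met; inactive = mean below 50 and not all replicates reaching 50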
CASP6 VEID inh – inhibitors of human caspase-6; P55212; purified caspase-6, Z-VEID-R110 cleavage fluorescence; inhibition, % at 12.5 µM; 350,000 compounds, 0.53% hits; AID 686996;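 active = mean inhibition across replicates at least about 35%, with every replicate also reaching that limit, limit read from the data; inconclusive = only one of the two criteria met; inactive = neither criterion met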
Target sequence (P55212 24-179 limits assumed): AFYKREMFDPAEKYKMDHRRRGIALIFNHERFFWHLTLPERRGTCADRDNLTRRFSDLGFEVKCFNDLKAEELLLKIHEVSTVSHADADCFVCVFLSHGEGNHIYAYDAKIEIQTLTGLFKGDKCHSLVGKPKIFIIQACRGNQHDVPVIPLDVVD
Target sequence (P55212 194-293 limits assumed): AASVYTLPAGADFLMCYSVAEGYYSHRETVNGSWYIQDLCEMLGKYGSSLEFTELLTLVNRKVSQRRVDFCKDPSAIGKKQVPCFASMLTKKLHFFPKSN
CFTR F508del cor – correctors of CFTR F508del function in bronchial epithelial cells; activity (quench increase), % at 7.58 µM; 350,000 compounds, 0.36% hits; CFBE cells, YFP halide quenching; stimulated with forskolin plus potentiator P3; % fluorescence drop versus neutral controls;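 active = mean added fluorescence quench of at least 8% versus neutral control, with both replicates also reaching 8%; inconclusive = only one of the mean or replicate conditions met; inactive = mean below 8% and not both replicates reaching 8%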;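 note: cells transiently co-express mutant CFTR-F508del with the halide-sensitive YFP; corrector assay measuring rescue of mutant channel to the surface after 24 h compound exposure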
ALR inh – human ALR oxidase inhibition via reduced H2O2. P55789. purified ALR, DTT oxidation, H2O2 HRP-luminol luminescence. inhibition, % (test concentration not listed). 290,000 compounds, 3.8% hits;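 active = mean replicate inhibition above about 79%, with every replicate also reaching it, limit read from the data; inconclusive = only one of the two criteria met; inactive = mean below limit and not every replicate reaching it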
Target sequence (P55789 whole entry, looked up): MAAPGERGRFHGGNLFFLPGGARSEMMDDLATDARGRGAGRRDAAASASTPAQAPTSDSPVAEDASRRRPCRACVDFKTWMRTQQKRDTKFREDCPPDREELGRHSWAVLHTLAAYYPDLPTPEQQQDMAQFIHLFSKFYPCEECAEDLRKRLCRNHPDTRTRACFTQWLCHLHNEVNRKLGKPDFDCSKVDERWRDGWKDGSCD
PglD inh – PglD (C. jejuni) enzyme inhibition | 360,000 compounds, 0.098% hits | purified PglD enzyme, DTNB colorimetric CoA detection | inhibition, % at 12.5 µM | AID 602405; in the data active = inhibition above about 16%, passing the limit was not always enough; inconclusive = no clear call, values can overlap the other calls
NSD2 inh – inhibitors of human histone methyltransferase NSD2. O96028. NSD2 peptide methylation, AlphaScreen, 120 min. inhibition, % at 12.5 µM. 310,000 compounds, 0.54% hits. AID 743445; in the data active = inhibition above about 50%
Of the large screens only hits and unclear results are named; the others gave an inactive call; [ ] = remark or other dose.

Oc1ccc(NC(=S)Nc2ccccc2)cc1	ALR inh 99
CS(=O)(=O)N(CC(=O)N1CCN(c2ccccc2)CC1)c1cccc(Br)c1	none (no result: CASP6 VEID inh, CFTR F508del cor)
CCC1(c2ccccc2)NC(=O)N(CC(=O)Nc2ccc(N3CCCC3)cc2C)C1=O (stereo unspecified)	ALR inh inconclusive (no result: PglD inh)
C[C@H](CO)N1C[C@H](C)[C@@H](CN(C)C(=O)CCCN(C)C)OCCCC[C@H](C)Oc2ccc(NS(C)(=O)=O)cc2C1=O	none (no result: ALR inh, NSD2 inh)
O=C(C[C@H]1C=C[C@H](NC(=O)c2ccncc2)[C@@H](CO)O1)NCc1ccncn1	none (no result: HIV Env fusion, ALR inh, PglD inh, NSD2 inh)
O=C(NCSc1ccncn1)c1ccccc1	ALR inh 99 (no result: CASP6 VEID inh, CFTR F508del cor)
CCOC(=O)N1CCC(NC(=O)CSCc2nc(-c3ccc(OC)cc3)oc2C)CC1	ALR inh 86 (no result: PglD inh)
Nc1nn(-c2ccccc2)c(N)c1N=Nc1cccc(F)c1	CFTR F508del cor 11
Oc1[nH]c2ccccc2c1C1=NCCCCC1	ALR inh 93 (no result: CFTR F508del cor)
CNC[C@H]1Oc2cc(C#CC3(O)CCCC3)ccc2S(=O)(=O)N([C@H](C)CO)C[C@H]1C	none (no result: HIV Env fusion, ALR inh, NSD2 inh)
Cn1c(CSCc2ccc(Cl)c(Cl)c2)n[nH]c1=S	ALR inh 90 (no result: CASP6 VEID inh, CFTR F508del cor)
CN(C)c1ccc(/C=C(/C(=O)c2ccc(Cl)cc2Cl)n2cncn2)cc1	none (no result: CASP6 VEID inh, CFTR F508del cor, ALR inh, PglD inh)
CC(C)(C)C(=O)/C=C/Nc1ccccc1O	ALR inh 99 (no result: CASP6 VEID inh, CFTR F508del cor, NSD2 inh)
NS(=O)(=O)c1ccc(NC(=O)Cn2nc(C(=O)O)c3ccccc3c2=O)cc1	none
CSc1nnc(-c2ccc(S(=O)(=O)N3CCCCC3)cc2)o1	none
Cc1nnc(SCC(=O)NC(C)(C)C)n1NCc1ccc(N(C)C)cc1	ALR inh 81
COc1ccc(-c2nc(NC(=O)CSCCO)sc2C)cc1	ALR inh 98 (no result: PglD inh)
C/C(=N/NC(N)=S)c1cc2ccc(O)cc2oc1=O	CASP6 VEID inh 42 (no result: ALR inh)
Cc1ccc(NC(=O)CSCC(=O)Nc2ccccc2C(=O)N2CCCCC2)cc1	none (no result: ALR inh, PglD inh)
COc1cccc(NC(=O)N2CCN(c3cccc(C)c3)C(C)C2)c1 (stereo unspecified)	ALR inh 99 (no result: HIV Env fusion, CASP6 VEID inh, CFTR F508del cor, PglD inh)
Nc1c(-c2ccccc2)cnn1-c1cccc([N+](=O)[O-])c1	ALR inh 88 (no result: CASP6 VEID inh, CFTR F508del cor)
Oc1ccc(Br)cc1-c1cc(-c2ccco2)[nH]n1	ALR inh 92.1 (no result: HIV Env fusion, CASP6 VEID inh, CFTR F508del cor)
CN(C)CCNc1ccc(CO)c2sc3ccc(O)cc3c(=O)c12	none (no result: ALR inh, PglD inh, NSD2 inh)
COc1ccc(N(C)S(=O)(=O)c2cccc(C(=O)Nc3nc(C)c(C(C)=O)s3)c2)cc1	ALR inh 99
CO[C@@H]1CN(C)C(=O)c2ccc(NC(=O)Nc3cc(Cl)cc(Cl)c3)cc2OC[C@H](C)NC[C@@H]1C	none (no result: ALR inh, NSD2 inh)
Cc1nn(-c2ccccc2)c(N)c1N=Nc1cccnc1	none (no result: PglD inh)
CC(C)(C)NC(=O)NC(=O)CN1CCCc2ccccc21	ALR inh 96
CC(=O)c1c(C)[nH]c(C(=O)OCc2cccc(C)c2)c1C	none
Cc1noc(C)c1NC(=O)Nc1ccc2c(c1)C(=O)N([C@@H](C)CO)C[C@@H](C)[C@H](CN(C)CC1CCCCC1)O2	none (no result: ALR inh, NSD2 inh)
O=C(NCc1cccs1)C(Cc1ccccc1)NS(=O)(=O)c1cccs1 (stereo unspecified)	HIV Env fusion 55 (no result: CASP6 VEID inh, CFTR F508del cor)
COCCCNC(=O)CS(=O)Cc1nc(-c2cccc(OC)c2)oc1C (stereo unspecified)	ALR inh 99 (no result: CASP6 VEID inh, CFTR F508del cor, PglD inh)
C[C@@H]1CN([C@@H](C)CO)C(=O)c2cc(NC(=O)C3CCCCC3)ccc2O[C@@H](C)CCCCO[C@@H]1CN(C)C(=O)Nc1cccc2ccccc12	none (no result: ALR inh, NSD2 inh)
O=C1CC(C(=O)Nc2ccccc2)C2(CCCCC2)O1 (stereo unspecified)	none (no result: HIV Env fusion, CASP6 VEID inh, CFTR F508del cor, PglD inh, NSD2 inh)
CC(C)NC(=O)N(C)C[C@H]1OCCCC[C@H](C)Oc2ccc(NS(=O)(=O)c3ccc(F)cc3)cc2C(=O)N([C@H](C)CO)C[C@H]1C	none (no result: ALR inh, NSD2 inh)
CCOc1ccc(CCNC(=O)CS(=O)Cc2nc(-c3ccc(OC)c(OC)c3)oc2C)cc1OCC (stereo unspecified)	ALR inh 99
O=C(NCCNS(=O)(=O)c1ccccc1Cl)c1cc(OCC(F)(F)F)ccc1OCC(F)(F)F	none (no result: CASP6 VEID inh, CFTR F508del cor, NSD2 inh)
O=C(C[C@@H]1C=C[C@H](NC(=O)c2ccncc2)[C@@H](CO)O1)Nc1ccc(-c2ccccc2)cc1	none (no result: ALR inh, NSD2 inh)
O=C(CN1C(=O)NC2(CCCCC2)C1=O)Nc1ccc(F)cc1	none (no result: PglD inh)
C[C@@H]1CCCCO[C@H](CN(C)Cc2ccc(C(F)(F)F)cc2)[C@H](C)CN([C@H](C)CO)C(=O)c2cc(NS(=O)(=O)c3cccs3)ccc2O1	HIV Env fusion 60[16.7 µM] (no result: ALR inh, NSD2 inh)
CCc1ccc(-c2nc(CSCC(=O)N3CCN(c4ncccn4)CC3)c(C)o2)cc1	ALR inh 97 (no result: PglD inh, NSD2 inh)
Cc1c(Cl)c(-c2n[nH]c(=S)n2-c2ccc(F)cc2)nn1C	ALR inh 91 (no result: HIV Env fusion, CASP6 VEID inh, CFTR F508del cor)
COc1ccccc1/C=C/C=N/NC(=O)CCn1cnc2ccccc21	CFTR F508del cor 13 (no result: ALR inh)
COc1cccc(NC(=O)N2CCCCCC2)c1	none
Oc1ccc(/C=N/n2c(-c3ccccc3)n[nH]c2=S)cc1Br	CASP6 VEID inh 52, ALR inh inconclusive
C/C(=N/NS(=O)(=O)c1ccc(Br)cc1)c1ccc(C)o1	ALR inh 98 (no result: CFTR F508del cor, PglD inh)
O=C1CC(c2ccccc2)CC(O)=C1C=Nc1ccc(Cl)cc1 (stereo unspecified)	none (no result: PglD inh)
CCOc1cc(C2C(C#N)=C(N)Oc3n[nH]c(-c4ccccc4)c32)ccc1O (stereo unspecified)	ALR inh 97 (no result: CASP6 VEID inh, CFTR F508del cor, NSD2 inh)
COc1ccc(C(=O)NCc2ccccc2CN2CCCC2)cc1S(=O)(=O)N1CCOCC1	HIV Env fusion 62 (no result: ALR inh)
CCCNC(=O)N1CCC2(CC1)CN(C(=O)Nc1ccc(F)cc1)[C@H](CO)c1[nH]c3cc(OC)ccc3c12	none (no result: HIV Env fusion, ALR inh, PglD inh, NSD2 inh)
Cc1ccc(-c2n[nH]c(=S)n2/N=C/c2ccc(C(=O)O)cc2)cc1	ALR inh 90
COc1ccc(CNC(=O)C[C@H]2C[C@H]3c4cc(NS(=O)(=O)c5ccc(F)cc5)ccc4O[C@H]3[C@H](CO)O2)cc1	none (no result: HIV Env fusion, ALR inh, NSD2 inh)
C[n+]1c2n(c3ccccc31)N=C(c1ccc(Br)cc1)CS2	ALR inh 99 (no result: CASP6 VEID inh, CFTR F508del cor)
CCCN(CCC)C(=O)c1cc2c(=O)n3cccc(C)c3nc2s1	HIV Env fusion 58
C[C@@H]1CCCCO[C@@H](CN(C)CC2CCCCC2)[C@H](C)CN([C@H](C)CO)C(=O)c2cc(NC(=O)Nc3ccc(F)cc3)ccc2O1	HIV Env fusion 75.1[16.7 µM] (no result: ALR inh, NSD2 inh)
